Experiment [1] in a line: ATG_NFI_CIS: Attagene CIS-FACTORIAL HepG2 Assay for human Nuclear Factor I (NFI) (AID 2282989). The conditions noted are these: HepG2 cis-regulatory reporter, NFI response element transcription; actives raise or lower the signal. A digest of the protocol: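 HepG2 cells transiently transfected with cis-element-driven multiplexed reporter transcription units, dosed for 24 h. Reporter mRNA quantified by RT-PCR, fluorescent labelling, HpaI digestion and capillary electrophoresis; bidirectional fit versus DMSO baseline.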

Experiment [2] can be described thus: ATG_NRF2_ARE_CIS: Attagene CIS-FACTORIAL HepG2 Assay for human Nuclear Factor Erythroid 2 Related Factor 2 (NFR2) response to Antioxidant Response Elements (ARE) (AID 2282992). The note with it: HepG2 Attagene ARE/NRF2 reporter, transcription factor activity; actives raise or lower the signal. A digest of the protocol:
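Endogenous transcription factor activity read out as reporter transcript levels (RT-PCR plus capillary electrophoresis, fluorescence) in transiently transfected HepG2 cells. Measured at 24 h after dosing; gain or loss of signal fitted versus DMSO.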

The nature of experiment [3]: ATG_Oct_MLP_CIS: Attagene CIS-FACTORIAL HepG2 Assay for human Octamer-Binding Transcription Factor (Oct) (AID 2282993). The conditions noted are these: HepG2 Attagene cis-factorial Oct reporter, mRNA; actives raise or lower the signal. A digest of the protocol:
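HepG2 cells transiently transfected with cis-promoter-driven multiplexed reporter transcription units, dosed for 24 h. Reporter mRNA quantified by RT-PCR, fluorescent labelling, HpaI digestion and capillary electrophoresis; bidirectional fits versus DMSO baseline.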

The target of experiment [4] is Cellular tumor antigen p53 (Homo sapiens) (UniProt P04637). The experiment in a line: ATG_p53_CIS: Attagene CIS-FACTORIAL HepG2 Assay for human p53 Transcription Factor (AID 2282994). The conditions noted are these: HepG2 p53 cis-element reporter, Attagene mRNA; actives raise or lower the signal. A digest of the protocol: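 Endogenous p53 activity read in transiently transfected HepG2 from a cis-element-driven reporter transcript after 24 h exposure. RNA reverse-transcribed, PCR-amplified, fluorescently labelled and sized by capillary electrophoresis; gain or loss fitted against DMSO baseline.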
Sequence of Cellular tumor antigen p53 (Homo sapiens) (P04637 whole entry, looked up): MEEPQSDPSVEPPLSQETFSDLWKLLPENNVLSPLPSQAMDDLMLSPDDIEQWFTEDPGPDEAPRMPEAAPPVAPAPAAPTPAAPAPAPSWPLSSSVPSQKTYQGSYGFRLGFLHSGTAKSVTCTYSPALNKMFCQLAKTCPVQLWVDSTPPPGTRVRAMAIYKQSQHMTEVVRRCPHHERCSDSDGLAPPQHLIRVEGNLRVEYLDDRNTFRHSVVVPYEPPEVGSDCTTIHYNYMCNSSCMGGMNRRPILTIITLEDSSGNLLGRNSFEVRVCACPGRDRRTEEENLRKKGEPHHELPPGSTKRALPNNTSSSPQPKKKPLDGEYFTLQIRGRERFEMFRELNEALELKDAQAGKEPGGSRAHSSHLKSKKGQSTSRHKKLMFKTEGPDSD

Experiment [5] is described as follows: BSK_3C_TissueFactor: BioMAP Diversity Plus: 3C Assay for Tissue Factor Biomarker Activity (AID 2282997). The note with it: BioMAP 3C HUVEC, tissue factor biomarker readout; actives raise or lower the signal. A digest of the protocol: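 In this endothelial system, HUVEC are treated for 24 h and Tissue Factor is assessed by ELISA, normalised to DMSO.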
Experiment [6] can be described thus: BSK_3C_uPAR: BioMAP Diversity Plus: 3C Assay for Urokinase-type plasminogen activator receptor (uPAR) Biomarker Activity (AID 2282998). The note with it: BioMAP 3C HUVEC, uPAR biomarker ELISA; actives raise or lower the signal. A digest of the protocol:
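Human umbilical vein endothelial primary cells were exposed to test chemical for 24 h. Cell-surface uPAR was then quantified by ELISA, and responses were fitted bidirectionally against DMSO as negative control and baseline.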
(In general: In an ELISA, binding on a coated surface is turned into a signal by an enzyme label.)

A short description of experiment [7]: BSK_3C_VCAM1: BioMAP Diversity Plus: 3C Assay for Vascular cell adhesion molecule 1 (VCAM1) Biomarker Activity (AID 2282999). The note with it: BioMAP 3C HUVEC, VCAM1 ELISA, cytokine-stimulated; actives raise or lower the signal. A digest of the protocol: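 Activity fitted in both directions relative to DMSO, with ELISA measurement of the surface marker on primary HUVEC (3C) at 24 h post-treatment; parallel SRB staining (0.1% SRB, TCA-fixed, 560 nm) flagged overt cytotoxicity.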

Experiment [8] can be described thus: BSK_4H_Eotaxin3: BioMAP Diversity Plus: 4H Assay for Eotaxin 3 Biomarker Activity (AID 2283000).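 For outcome: CCL26 protein level quantified by ELISA in parallel with SRB cytotoxicity check.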 The note with it: primary human endothelial cells (HUVEC); actives raise or lower the signal. A digest of the protocol:
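ELISA quantitation of CCL26 (Eotaxin-3) protein from chemically dosed human vascular endothelial cells at 24 h; increases and decreases both scored relative to DMSO-treated baseline.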

Experiment [9] has as its target human Peroxisome Proliferator-activated Receptor alpha (PPARa), PPARA (gene 5465) (UniProt Q07869). The experiment in a line: ATG_PPARa_TRANS: Attagene TRANS-FACTORIAL HepG2 Assay for human Peroxisome Proliferator-activated Receptor alpha (PPARa) (AID 2283001; active = hit-call score of the fitted dose curve at least 0.9, where 1 is the maximum). A digest of the protocol:
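Reporter transcripts quantified by RT-PCR plus capillary electrophoresis after 24 h treatment, fitted upward relative to DMSO. Cells: human HepG2 transiently carrying multiple GAL4-UAS reporter units driven by NR-Gal4 chimeras.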

Experiment [10] has as its target human Peroxisome Proliferator-activated Receptor delta (PPARd), PPARD (gene 5467) (UniProt Q03181). The experiment in a line: ATG_PPARd_TRANS: Attagene TRANS-FACTORIAL HepG2 Assay for human Peroxisome Proliferator-activated Receptor delta (PPARd) (AID 2283002; active = hit-call score of the fitted dose curve at least 0.9, where 1 is the maximum). A digest of the protocol: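 Transient HepG2 transfection (multiple GAL4-UAS RTUs, chimeric receptor-Gal4); 24 h dosing; total RNA → oligo(dT) RT → PCR → 6-FAM primer extension → HpaI cut → CE. Positive direction vs DMSO.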

Read-out in experiment [11]: Intercellular Adhesion Molecule 1 (ICAM1), ICAM1 (gene 3383)
The experiment in a line: BSK_3C_ICAM1: BioMAP Diversity Plus: 3C Assay for Intercellular Adhesion Molecule 1 (ICAM1) Biomarker Activity (AID 2283003). The conditions noted are these: primary human endothelial cells (HUVEC); actives raise or lower the signal. A digest of the protocol:
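ELISA readout of ICAM1 in human umbilical vein endothelial cells in the 3C system, taken 24 h post-dose. Gain or loss of signal versus DMSO was fitted in both directions, with SRB total-protein staining run in parallel.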

Experiment [12] concerns the target human Retinoic Acid Receptor beta (RARb), RARB (gene 5915) (UniProt P10826). The experiment in a line: ATG_RARb_TRANS: Attagene TRANS-FACTORIAL HepG2 Assay for human Retinoic Acid Receptor beta (AID 2283004; active = hit-call score of the fitted dose curve at least 0.9, where 1 is the maximum). A digest of the protocol: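 Fluorescent capillary-electrophoresis detection of GAL4-UAS reporter mRNA defines the endpoint, with induction over DMSO-treated wells scored as activity. Transiently transfected human hepatoma HepG2 cells expressing exogenous NR–Gal4 proteins are exposed to test chemicals for 24 h.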

For experiment [13], the target named is Retinoic acid receptor alpha (Homo sapiens) (UniProt P10276). The experiment in a line: ATG_RARa_TRANS: Attagene TRANS-FACTORIAL HepG2 Assay for human Retinoic Acid Receptor alpha (RARa) (AID 2283005; active = hit-call score of the fitted dose curve at least 0.9, where 1 is the maximum;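 for AC50: potency for increased reporter signal meaning RARa activation over DMSO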). A digest of the protocol:
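Reporter transcripts, measured by RT-PCR with fluorescent labeling and capillary electrophoresis after 24 h dosing, reflect activity of an exogenous human RARa–GAL4 fusion in transiently transfected HepG2. Fitted for increase relative to DMSO.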

Experiment [14] in a line: BSK_3C_Proliferation: Cell Proliferation Assessment in the BioMAP Diversity Plus: 3C Assay (AID 2283006).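 For AC50: potency may reflect either rise or fall in cell number versus DMSO.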 The note with it: primary human endothelial cells (HUVEC). A digest of the protocol: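 Proliferation as total protein: sulforhodamine B (0.1%) stain of TCA-fixed subconfluent human umbilical vein endothelial cells, absorbance 560 nm, 48 h after dosing. Activity fitted in both directions against DMSO baseline.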

For experiment [15], the target named is Nuclear receptor subfamily 1 group I member 2 (Homo sapiens) (UniProt O75469). The experiment in a line: ATG_PXR_TRANS: Attagene TRANS-FACTORIAL HepG2 Assay for human Pregnane X Receptor (PXR) (AID 2283008; active = hit-call score of the fitted dose curve at least 0.9, where 1 is the maximum). A digest of the protocol: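 Transactivation by exogenous PXR–GAL4 fusion measured as reporter transcript induction after 24 h compound treatment of transfected human HepG2 cells. Read-out via RT-PCR and capillary electrophoresis of labelled fragments, fitted upward relative to DMSO.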
Sequence of Nuclear receptor subfamily 1 group I member 2 (Homo sapiens) (O75469 whole entry, looked up, the tested form may be a part): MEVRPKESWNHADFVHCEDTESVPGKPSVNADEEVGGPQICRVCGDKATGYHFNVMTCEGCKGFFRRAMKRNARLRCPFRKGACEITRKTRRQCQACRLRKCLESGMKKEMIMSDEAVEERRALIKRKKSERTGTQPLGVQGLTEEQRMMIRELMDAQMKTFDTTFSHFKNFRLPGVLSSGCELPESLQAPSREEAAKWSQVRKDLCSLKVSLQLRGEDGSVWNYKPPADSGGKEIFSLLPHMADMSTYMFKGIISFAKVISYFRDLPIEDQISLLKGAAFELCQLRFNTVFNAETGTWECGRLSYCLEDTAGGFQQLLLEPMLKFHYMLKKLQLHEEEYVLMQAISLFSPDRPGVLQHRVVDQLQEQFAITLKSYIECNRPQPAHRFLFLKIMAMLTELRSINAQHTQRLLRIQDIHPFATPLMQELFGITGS

Experiment [16] addresses human Retinoic Acid Receptor gamma (RARg), RARG (gene 5916) (UniProt P13631). The experiment in a line: ATG_RARg_TRANS: Attagene TRANS-FACTORIAL HepG2 Assay for human Retinoic Acid Receptor gamma (RARg) (AID 2283009; active = hit-call score of the fitted dose curve at least 0.9, where 1 is the maximum). A digest of the protocol:
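Transactivation of exogenous RARg-Gal4 fusion measured as reporter transcript induction after 24 h in transfected HepG2 cells. RNA reverse-transcribed, amplified, fluorescently labeled and resolved by capillary electrophoresis; increase relative to DMSO.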

In experiment [17] the target is human RAR-related Orphan Receptor beta (RORb), RORB (gene 6096) (UniProt Q92753). The experiment in a line: ATG_RORb_TRANS: Attagene TRANS-FACTORIAL HepG2 Assay for human RAR-related Orphan Receptor beta (RORb) (AID 2283010; active = hit-call score of the fitted dose curve at least 0.9, where 1 is the maximum). A digest of the protocol:
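Read-out is reporter mRNA induction, quantified by RT-PCR with fluorescent capillary electrophoresis, 24 h post-dose in transiently transfected HepG2 expressing exogenous NR-Gal4 chimera. Activity fitted upward versus DMSO.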

Experiment [18] concerns the target Peroxisome proliferator-activated receptor gamma (Homo sapiens) (UniProt P37231). The experiment in a line: ATG_PPARg_TRANS: Attagene TRANS-FACTORIAL HepG2 Assay for human Peroxisome Proliferator-activated Receptor-gamma (PPARg) (AID 2283007; active = hit-call score of the fitted dose curve at least 0.9, where 1 is the maximum). A digest of the protocol:
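Human hepatoma HepG2, transient MRTU transfection, 24 h treatment. mRNA reporter signal by RT-PCR plus capillary electrophoresis, fluorescence detection; fitted for increase over DMSO negative control.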

A short description of experiment [19]: ATG_NF_kB_CIS: Attagene CIS-FACTORIAL HepG2 Assay for human Nuclear Factor Kappa B (NF-kB) (AID 2282991). The note with it: HepG2 Attagene cis-factorial NF-kB reporter mRNA; actives raise or lower the signal. A digest of the protocol:
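Multiplexed cis-reporter assay in transiently transfected HepG2. 24 h treatment; RNA isolated, RT-PCR, labelled fragments resolved by CE. DMSO baseline.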

Inconclusive results are not listed. The source holds several records for some structures; these can differ, active in one and inactive in another. Activity calls are given as the source filed them. Rule for the calls, unless noted: active = hit-call score of the fitted dose curve at least 0.9, where 1 is the maximum; inactive = score below 0.9.

Sequence of human Retinoic Acid Receptor beta (RARb), RARB (gene 5915) (P10826 whole entry, looked up, the tested form may be a part): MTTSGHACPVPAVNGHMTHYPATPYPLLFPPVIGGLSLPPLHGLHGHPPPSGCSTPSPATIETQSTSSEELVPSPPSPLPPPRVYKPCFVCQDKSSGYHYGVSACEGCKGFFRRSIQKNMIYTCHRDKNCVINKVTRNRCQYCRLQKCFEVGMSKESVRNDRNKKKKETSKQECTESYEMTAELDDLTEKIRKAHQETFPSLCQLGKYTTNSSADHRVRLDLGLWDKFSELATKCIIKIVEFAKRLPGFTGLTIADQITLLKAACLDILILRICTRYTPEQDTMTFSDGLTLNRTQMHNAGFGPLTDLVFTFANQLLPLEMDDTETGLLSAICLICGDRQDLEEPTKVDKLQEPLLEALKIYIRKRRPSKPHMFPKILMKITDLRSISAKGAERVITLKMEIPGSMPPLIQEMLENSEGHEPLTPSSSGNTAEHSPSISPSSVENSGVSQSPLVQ
Sequence of Retinoic acid receptor alpha (Homo sapiens) (P10276 whole entry, looked up, the tested form may be a part): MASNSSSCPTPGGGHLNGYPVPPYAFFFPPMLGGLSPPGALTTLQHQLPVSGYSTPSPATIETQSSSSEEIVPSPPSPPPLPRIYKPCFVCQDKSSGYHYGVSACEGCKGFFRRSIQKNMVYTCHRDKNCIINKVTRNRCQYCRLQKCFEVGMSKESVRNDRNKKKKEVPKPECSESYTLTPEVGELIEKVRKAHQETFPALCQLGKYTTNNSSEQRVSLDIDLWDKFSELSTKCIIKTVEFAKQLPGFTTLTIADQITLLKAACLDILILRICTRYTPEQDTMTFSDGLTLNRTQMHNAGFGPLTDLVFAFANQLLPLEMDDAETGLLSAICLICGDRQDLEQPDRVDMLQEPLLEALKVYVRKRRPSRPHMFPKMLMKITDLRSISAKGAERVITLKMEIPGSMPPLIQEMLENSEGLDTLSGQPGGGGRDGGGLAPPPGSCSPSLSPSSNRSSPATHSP
Sequence of human Peroxisome Proliferator-activated Receptor alpha (PPARa), PPARA (gene 5465) (Q07869 whole entry, looked up, the tested form may be a part): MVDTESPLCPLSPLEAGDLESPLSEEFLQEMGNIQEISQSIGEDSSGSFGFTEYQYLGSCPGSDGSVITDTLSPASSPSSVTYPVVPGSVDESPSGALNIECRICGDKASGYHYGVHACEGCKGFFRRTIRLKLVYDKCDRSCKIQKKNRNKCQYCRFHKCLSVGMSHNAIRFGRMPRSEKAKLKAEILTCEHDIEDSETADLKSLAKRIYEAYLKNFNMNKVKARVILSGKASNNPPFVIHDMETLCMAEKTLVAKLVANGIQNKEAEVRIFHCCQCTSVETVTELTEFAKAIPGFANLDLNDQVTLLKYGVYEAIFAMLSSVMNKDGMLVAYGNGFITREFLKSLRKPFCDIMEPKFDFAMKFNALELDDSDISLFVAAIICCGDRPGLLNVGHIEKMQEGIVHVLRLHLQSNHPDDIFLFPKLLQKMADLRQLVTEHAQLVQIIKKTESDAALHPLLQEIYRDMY
Sequence of human Peroxisome Proliferator-activated Receptor delta (PPARd), PPARD (gene 5467) (Q03181 whole entry, looked up, the tested form may be a part): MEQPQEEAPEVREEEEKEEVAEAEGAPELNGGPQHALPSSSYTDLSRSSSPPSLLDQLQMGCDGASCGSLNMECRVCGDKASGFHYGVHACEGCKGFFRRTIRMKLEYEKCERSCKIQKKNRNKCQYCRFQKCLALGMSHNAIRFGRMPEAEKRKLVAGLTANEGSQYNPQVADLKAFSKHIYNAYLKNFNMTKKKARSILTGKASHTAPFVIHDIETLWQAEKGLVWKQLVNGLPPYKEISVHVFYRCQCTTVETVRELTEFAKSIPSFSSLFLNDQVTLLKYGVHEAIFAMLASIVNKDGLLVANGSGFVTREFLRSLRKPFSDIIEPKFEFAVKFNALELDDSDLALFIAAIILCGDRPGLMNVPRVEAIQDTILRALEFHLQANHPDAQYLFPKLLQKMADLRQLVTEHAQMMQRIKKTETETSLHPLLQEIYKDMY
Sequence of human RAR-related Orphan Receptor beta (RORb), RORB (gene 6096) (Q92753 whole entry, looked up, the tested form may be a part): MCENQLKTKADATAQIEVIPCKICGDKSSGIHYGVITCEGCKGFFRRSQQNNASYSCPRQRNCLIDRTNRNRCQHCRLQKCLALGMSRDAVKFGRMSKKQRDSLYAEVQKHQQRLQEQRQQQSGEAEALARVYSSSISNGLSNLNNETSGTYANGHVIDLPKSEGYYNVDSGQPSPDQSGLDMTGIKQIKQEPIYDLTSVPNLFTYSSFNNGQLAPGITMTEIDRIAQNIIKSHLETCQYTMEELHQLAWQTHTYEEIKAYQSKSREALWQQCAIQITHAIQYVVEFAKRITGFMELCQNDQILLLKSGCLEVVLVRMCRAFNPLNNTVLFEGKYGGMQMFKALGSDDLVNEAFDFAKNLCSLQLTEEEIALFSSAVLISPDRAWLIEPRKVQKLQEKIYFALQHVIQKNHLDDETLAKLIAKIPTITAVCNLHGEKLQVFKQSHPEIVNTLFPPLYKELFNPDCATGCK
Sequence of human Retinoic Acid Receptor gamma (RARg), RARG (gene 5916) (P13631 whole entry, looked up, the tested form may be a part): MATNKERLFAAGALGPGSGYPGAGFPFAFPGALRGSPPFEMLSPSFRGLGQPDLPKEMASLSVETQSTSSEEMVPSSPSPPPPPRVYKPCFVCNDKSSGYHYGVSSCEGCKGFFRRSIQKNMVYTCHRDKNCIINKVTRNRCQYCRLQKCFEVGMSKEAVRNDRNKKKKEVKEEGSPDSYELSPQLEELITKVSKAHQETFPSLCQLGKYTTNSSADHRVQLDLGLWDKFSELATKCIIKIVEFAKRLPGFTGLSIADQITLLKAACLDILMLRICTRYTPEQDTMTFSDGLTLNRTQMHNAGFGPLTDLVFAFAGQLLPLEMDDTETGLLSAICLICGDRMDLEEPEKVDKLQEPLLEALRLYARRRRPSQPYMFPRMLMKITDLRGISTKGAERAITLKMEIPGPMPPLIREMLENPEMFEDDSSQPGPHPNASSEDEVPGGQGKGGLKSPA
Sequence of Peroxisome proliferator-activated receptor gamma (Homo sapiens) (P37231 whole entry, looked up): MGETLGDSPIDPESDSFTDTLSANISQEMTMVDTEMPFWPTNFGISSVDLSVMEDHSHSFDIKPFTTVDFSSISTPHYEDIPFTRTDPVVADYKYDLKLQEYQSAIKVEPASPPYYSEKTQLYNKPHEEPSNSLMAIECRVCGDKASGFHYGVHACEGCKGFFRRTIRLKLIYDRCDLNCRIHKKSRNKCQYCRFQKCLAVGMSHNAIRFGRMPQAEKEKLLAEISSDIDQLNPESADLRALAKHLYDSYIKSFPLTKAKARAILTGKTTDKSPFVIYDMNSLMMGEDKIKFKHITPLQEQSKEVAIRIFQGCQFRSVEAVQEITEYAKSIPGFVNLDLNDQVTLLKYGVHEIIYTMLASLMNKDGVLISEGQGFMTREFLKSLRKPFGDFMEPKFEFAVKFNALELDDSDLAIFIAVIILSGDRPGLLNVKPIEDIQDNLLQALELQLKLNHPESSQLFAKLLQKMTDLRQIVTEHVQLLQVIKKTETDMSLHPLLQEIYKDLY

On to `CCCN(CCOc1c(Cl)cc(Cl)cc1Cl)C(=O)n1ccnc1`, for which the call in [1], in experiment [2], in experiment [3], in [4], in [5] and in [6] was inactive. Besides, the outcome in experiment [7], in experiment [8], in experiment [9], in [10], in experiment [11] and in [12] was inactive. Moreover, the result in experiment [13], in experiment [15] and in experiment [16] was inactive. The AC50 (usually the midpoint of the concentration-response curve, whichever way the signal moves) was 4.52 µM (active) in experiment [2]; 11.1 µM (active) in experiment [3]; 2.5 µM (active) in [13]; 26.7 µM (active) in [14]; 2.96 µM (active) in [15].

Turning to `CNC(=O)CSP(=S)(OC)OC`, the molecule was called inactive in [1], in experiment [2], in experiment [3], in experiment [5], in experiment [6] and in [7]. The result in experiment [8], in experiment [9], in experiment [10], in experiment [11], in experiment [14] and in experiment [15] was inactive. The result in [17] was inactive.

Regarding `O=C(O)COc1ccc(Cl)cc1Cl`, the outcome in experiment [1], in experiment [2], in [3], in [4], in [5] and in experiment [6] was inactive. The result in [7], in experiment [8], in experiment [9], in [10], in experiment [11] and in experiment [14] was inactive. The molecule was called inactive in experiment [15] and in [17].

`O=[N+]([O-])/N=C1\NCCN1Cc1ccc(Cl)nc1`: the molecule was classed as inactive in [1], in [2], in experiment [3], in [5], in experiment [6] and in experiment [7]. The outcome in experiment [8], in experiment [11], in experiment [12], in [13], in experiment [14] and in [18] was inactive. Further, in [16], the result was inactive. Moreover, the AC50 in experiment [15] was 90.7 µM (active).

For `[2H]C1([2H])[n+]2ccccc2-c2cccc[n+]2C1([2H])[2H]`, the half-maximal activity concentration (AC50) in experiment [1] was 50 µM (active); in experiment [19], 13.2 µM (active); in experiment [2], 14.8 µM (active); in experiment [14], 31.7 µM (active). The molecule was called inactive in experiment [3], in experiment [4], in [5], in experiment [6], in [7] and in [8]. The result in [11] was inactive.

In the case of `CCC(C)(NC(=O)c1cc(Cl)c(C)c(Cl)c1)C(=O)CCl` (stereo not drawn), the molecule was called inactive in [1], in [19], in [3], in experiment [4], in experiment [10] and in experiment [12]. Besides, the result in [15], in experiment [16] and in [17] was inactive. For the same molecule, the AC50 in [2] was 1.64 µM (active); in [5] it was 5.41 µM (active); in experiment [6], 14.4 µM (active); in [7], 9.51 µM (active); in [8] it was 9.74 µM (active); in [11], 26.6 µM (active). In addition, the half-maximal activity concentration (AC50) in experiment [14] was 5.47 µM (active).

Regarding `CCOC1Oc2ccc(OS(C)(=O)=O)cc2C1(C)C` (stereo not drawn), the molecule was called inactive in experiment [1], in experiment [19], in experiment [5], in [6], in [7] and in [8]. Further, the result in [10], in experiment [11], in experiment [12], in experiment [13], in experiment [14] and in experiment [16] was inactive. Besides, the AC50 in experiment [2] is 9.79 µM (active); in experiment [3], 23.9 µM (active); in experiment [15] it was 29.6 µM (active).

Source of the values: PubChem BioAssay (EPA / NIEHS).
